{
  "source": "PubChem BioAssay (NCATS)",
  "note": "Where “and” joins values, the source holds several entries; their conditions need not be identical. Identical values can stand only once. Inconclusive results are not listed. A number with no mark means an inactive call. Calls of active or inactive are those of the source. Calls come from the whole dose curve; as a rule, active = well fitted cell-killing curve with a large enough effect; inconclusive = small, poorly fitted or top-dose-only effect; inactive = flat fitted curve, though single readings scatter. % is set by controls: 0 for no effect and ±100 for the full control effect; potency is the fitted concentration of half-maximal effect.",
  "data": [
    {"assay": "Cellular viability qHTS for adrenocortical cancer (ACC) cell line SW-13 (AID 1963989); note: nearly all actives have a fitted effect of over 65% in size;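 for activity (max response): cells grown in serum-free medium with ITS supplement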", "settings": "SW-13 ACC cells viability, CellTiter-Glo, 48 h; activity (max response): active compounds read low", "outline": "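SW-13 cells in ITS-supplemented serum-free DMEM were plated overnight, then exposed for 48 h at 37C to compound titrations (up to 46 uM final). Viability was read by CellTiter-Glo luminescence; four-parameter logistic fits gave IC50 and efficacy.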", "values": [
      {"smiles": "C[C@H]1CN(C[C@H](Cc2ccccc2)C(=O)NCC(=O)O)CC[C@@]1(C)c1cccc(O)c1", "activity (max response)": "8.76%"},
      {"smiles": "FC(F)(F)C(F)(F)C(F)(F)C(F)(F)C(F)(F)C(F)(F)C(F)(F)C(F)(F)Br", "activity (max response)": "7.96%"},
      {"smiles": "Cc1cccc(OCC(O)CNC(C)(C)C)c1C", "note": "(centres undefined)", "activity (max response)": "-1.22%"},
      {"smiles": "CCOC(=O)C(O)c1ccccc1", "note": "(centres undefined)", "activity (max response)": "4.7%"},
      {"smiles": "CCN1CCCC1CN", "note": "(centres undefined)", "activity (max response)": "-2.8%"},
      {"smiles": "CCCCCOC(=O)Nc1nc(=O)n([C@@H]2O[C@H](C)[C@@H](O)[C@H]2O)cc1F", "activity (max response)": "14.3% and 14.2%"},
      {"smiles": "C=CCN1CCc2nc(N)sc2CC1", "activity (max response)": "1.2%"},
      {"smiles": "CCN(CC)CCNC(=O)c1cc(Cl)c(N)cc1OC", "activity (max response)": "-0.158%"},
      {"smiles": "CCCCCCCCCCC(CO)CCCCCCCC", "note": "(centres undefined)", "activity (max response)": "0.379%"},
      {"smiles": "CC(C)(C)c1nnc(NS(=O)(=O)c2ccccc2)s1", "activity (max response)": "4.7%"},
      {"smiles": "NC(CS)C(=O)O", "note": "(centres undefined)", "activity (max response)": "12.6%"},
      {"smiles": "O=C(/C=C/c1ccc(O)c(O)c1)O[C@@H]1C[C@@](OC(=O)/C=C/c2ccc(O)c(O)c2)(C(=O)O)C[C@@H](O)[C@@H]1O", "activity (max response)": "4.38%"},
      {"smiles": "Cc1cc(NC(=O)C2=C(O)c3ccccc3S(=O)(=O)N2C)no1", "activity (max response)": "-0.835%"},
      {"smiles": "Cn1cc(-c2ccc3c(c2)CCN3C(=O)Cc2cccc(C(F)(F)F)c2)c2c(N)ncnc21", "activity (max response)": "-1.75%"},
      {"smiles": "Clc1ccc2nsnc2c1NC1=NCCN1", "activity (max response)": "-2.56% and -8.39%"},
      {"smiles": "OCCN1C[C@H](O)[C@@H](O)[C@H](O)[C@H]1CO", "activity (max response)": "9.26% and -11.1%"},
      {"smiles": "C[C@@H]1CCNC(=O)c2cc3ccc(C(=O)Nc4nc5ccccc5n4CCCN(C)C)cc3n21", "Potency": "25.1 µM (active)"},
      {"smiles": "NCC(=O)CCC(=O)O", "activity (max response)": "16.5%"},
      {"smiles": "CC1(C)[C@@H]2CC[C@@]1(C)C(=O)C2", "activity (max response)": "10.1%"},
      {"smiles": "CCc1cccc2c(CCO)c[nH]c12", "activity (max response)": "12.9%"},
      {"smiles": "O=c1cc[nH]c(=O)[nH]1", "activity (max response)": "7.94%"},
      {"smiles": "CN(C)C1CCN(C(=O)c2ccc(NC(=O)Nc3ccc(-c4nc(N5CCOCC5)nc(N5CCOCC5)n4)cc3)cc2)CC1", "Potency": "0.251 µM (active)"},
      {"smiles": "CCCC(O)C(CC)CO", "note": "(centres undefined)", "activity (max response)": "8.36%"},
      {"smiles": "FC1(F)C(F)(F)C(F)(F)C2(F)C(F)(F)C(F)(F)C(F)(F)C(F)(F)C2(F)C1(F)F", "note": "(centres undefined)", "activity (max response)": "5.48%"},
      {"smiles": "CC(C)C(=O)c1c(C(C)C)nn2ccccc12", "activity (max response)": "11.5%"},
      {"smiles": "O=C(Cn1ccnc1[N+](=O)[O-])NCCO", "activity (max response)": "10.4%"},
      {"smiles": "CC(=O)Oc1c(C)c(C)c2c(c1C)CC[C@@](C)(CCC[C@H](C)CCC[C@H](C)CCCC(C)C)O2", "activity (max response)": "2.68%"},
      {"smiles": "Cn1c(=O)c2c(ncn2C)n(C)c1=O", "activity (max response)": "-5.31% and -10.5%"},
      {"smiles": "O=C(O)Cc1csc(-c2ccc(Cl)cc2)n1", "activity (max response)": "-3.04%"},
      {"smiles": "CC[C@H](C)[C@H](N)C(=O)O", "activity (max response)": "4.01%"},
      {"smiles": "CN1CC(=O)N/C1=N/C(=O)Nc1cccc(Cl)c1", "activity (max response)": "2.23%"},
      {"smiles": "N#CCC(=O)NN", "activity (max response)": "8.55%"},
      {"smiles": "Cc1ccc2c(n1)Oc1ccc(C(C)C(=O)OCC(=O)N(C)C)cc1C2", "note": "(centres undefined)", "activity (max response)": "-7.34% and -9.36%"},
      {"smiles": "C/C(=N\\O)[C@@H](C)NCC(C)(C)CN[C@H](C)/C(C)=N/O", "activity (max response)": "8.19%"},
      {"smiles": "CCN(CC)CC(=O)Nc1c(C)cccc1C(=O)OC", "activity (max response)": "-5.08%"},
      {"smiles": "O=P(O)(O)OCC(O)CO", "note": "(centres undefined)", "activity (max response)": "10.4%"},
      {"smiles": "NC(=O)c1cn(Cc2c(F)cccc2F)nn1", "activity (max response)": "10.9%"},
      {"smiles": "CCCCCCCC/C=C\\CCCCCCCCN", "activity (max response)": "7.78%"},
      {"smiles": "COc1ccc(CCC(C)=O)cc1", "activity (max response)": "-3.66%"}
    ]}
  ]
}
